Experiment [1] has as its target Ribosomal protein S6 kinase alpha-6 (Homo sapiens) (UniProt Q9UK32). As to conditions: at 1 µM.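 Further: each value is a mean inhibition of RSK4 from a GSK PKIS panel screen.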
Experiment [2] addresses T1, Serine/threonine-protein kinase Sgk1 (Homo sapiens) (UniProt O00141).
T1 sequence (whole entry): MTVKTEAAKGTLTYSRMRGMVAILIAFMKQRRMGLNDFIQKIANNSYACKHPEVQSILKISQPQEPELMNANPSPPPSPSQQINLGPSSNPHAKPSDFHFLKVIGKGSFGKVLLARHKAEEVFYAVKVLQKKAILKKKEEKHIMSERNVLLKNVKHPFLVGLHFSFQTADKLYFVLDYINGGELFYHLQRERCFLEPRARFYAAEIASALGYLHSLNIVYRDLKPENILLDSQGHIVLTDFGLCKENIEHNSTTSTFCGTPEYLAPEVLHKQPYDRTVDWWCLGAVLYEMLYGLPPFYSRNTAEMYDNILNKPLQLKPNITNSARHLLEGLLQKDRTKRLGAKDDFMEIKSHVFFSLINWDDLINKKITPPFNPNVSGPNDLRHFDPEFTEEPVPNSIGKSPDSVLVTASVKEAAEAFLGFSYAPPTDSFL
Particulars: at 0.1 µM.

Experiment [3] has as its target T1, Serine/threonine-protein kinase Sgk1 (Homo sapiens). Particulars: at 1 µM.
For experiment [4], the target named is T2, Serine/threonine-protein kinase Sgk2 (Homo sapiens) (UniProt Q9HBY8).
T2 sequence (whole entry): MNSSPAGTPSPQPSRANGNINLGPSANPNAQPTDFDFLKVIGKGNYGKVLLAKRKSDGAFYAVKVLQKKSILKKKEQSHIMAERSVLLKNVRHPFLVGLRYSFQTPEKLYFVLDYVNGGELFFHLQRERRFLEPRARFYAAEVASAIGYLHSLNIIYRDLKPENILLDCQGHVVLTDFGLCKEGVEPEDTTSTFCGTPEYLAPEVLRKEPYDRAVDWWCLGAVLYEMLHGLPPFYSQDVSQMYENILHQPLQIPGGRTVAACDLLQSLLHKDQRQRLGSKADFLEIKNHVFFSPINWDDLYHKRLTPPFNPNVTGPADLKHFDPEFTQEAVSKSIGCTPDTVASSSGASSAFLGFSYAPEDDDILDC
As to conditions: at 0.1 µM.

Experiment [5] concerns the target T2, Serine/threonine-protein kinase Sgk2 (Homo sapiens). Particulars: at 1 µM.
Experiment [6] deals with T3, Serine/threonine-protein kinase Sgk3 (Homo sapiens) (UniProt Q96BR1).
T3 sequence (whole entry): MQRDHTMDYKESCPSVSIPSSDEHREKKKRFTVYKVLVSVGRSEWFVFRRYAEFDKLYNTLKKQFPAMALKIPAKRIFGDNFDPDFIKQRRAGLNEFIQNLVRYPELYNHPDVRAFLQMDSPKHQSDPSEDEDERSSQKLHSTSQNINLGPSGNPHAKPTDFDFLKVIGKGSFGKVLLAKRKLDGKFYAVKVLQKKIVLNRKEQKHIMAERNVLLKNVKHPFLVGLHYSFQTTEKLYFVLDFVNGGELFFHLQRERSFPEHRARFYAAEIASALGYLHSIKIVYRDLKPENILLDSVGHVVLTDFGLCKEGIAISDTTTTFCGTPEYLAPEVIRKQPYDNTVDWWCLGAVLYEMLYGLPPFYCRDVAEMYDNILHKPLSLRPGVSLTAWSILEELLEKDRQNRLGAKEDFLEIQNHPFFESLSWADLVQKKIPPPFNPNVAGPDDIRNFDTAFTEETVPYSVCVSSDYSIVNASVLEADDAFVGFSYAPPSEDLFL
As to conditions: at 0.1 µM.

For experiment [7], the target named is T3, Serine/threonine-protein kinase Sgk3 (Homo sapiens). Particulars: at 1 µM.
Experiment [8] deals with 5'-AMP-activated protein kinase catalytic subunit alpha-1 (Homo sapiens) (UniProt Q13131). Particulars: at 0.1 µM.
The target is the same in experiment [9]. Particulars: at 1 µM.
The target of experiment [10] is 5'-AMP-activated protein kinase catalytic subunit alpha-2 (Homo sapiens) (UniProt P54646). Particulars: at 0.1 µM.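 Further: mean inhibition measured on the AMPK complex of alpha2, beta1 and gamma1 subunits.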

The structures appear in SMILES notation.

Results on 17 molecules are retold here after ChEMBL document CHEMBL1961873, “Compounds: GSK PKIS; Assays: Nanosyn kinase panel” (2012).

In general, inhibition refers to the drop in the measured response relative to a control, in per cent.

Sequence of 5'-AMP-activated protein kinase catalytic subunit alpha-1 (Homo sapiens) (Q13131 whole entry, looked up): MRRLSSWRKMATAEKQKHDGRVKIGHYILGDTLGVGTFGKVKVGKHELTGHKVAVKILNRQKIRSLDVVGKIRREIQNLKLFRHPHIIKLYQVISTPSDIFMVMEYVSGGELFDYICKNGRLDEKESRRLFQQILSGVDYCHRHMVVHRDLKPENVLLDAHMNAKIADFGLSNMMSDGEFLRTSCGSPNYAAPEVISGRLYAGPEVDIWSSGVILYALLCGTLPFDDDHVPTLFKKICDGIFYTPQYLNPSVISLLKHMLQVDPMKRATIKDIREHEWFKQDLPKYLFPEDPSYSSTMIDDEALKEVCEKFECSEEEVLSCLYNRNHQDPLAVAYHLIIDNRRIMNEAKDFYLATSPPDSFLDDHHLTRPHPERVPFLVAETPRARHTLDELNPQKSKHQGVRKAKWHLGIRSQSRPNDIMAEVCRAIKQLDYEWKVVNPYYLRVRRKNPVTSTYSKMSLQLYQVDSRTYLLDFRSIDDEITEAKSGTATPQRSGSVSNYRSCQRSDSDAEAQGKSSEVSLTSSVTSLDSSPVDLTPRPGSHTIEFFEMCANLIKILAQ
Sequence of 5'-AMP-activated protein kinase catalytic subunit alpha-2 (Homo sapiens) (P54646 whole entry, looked up): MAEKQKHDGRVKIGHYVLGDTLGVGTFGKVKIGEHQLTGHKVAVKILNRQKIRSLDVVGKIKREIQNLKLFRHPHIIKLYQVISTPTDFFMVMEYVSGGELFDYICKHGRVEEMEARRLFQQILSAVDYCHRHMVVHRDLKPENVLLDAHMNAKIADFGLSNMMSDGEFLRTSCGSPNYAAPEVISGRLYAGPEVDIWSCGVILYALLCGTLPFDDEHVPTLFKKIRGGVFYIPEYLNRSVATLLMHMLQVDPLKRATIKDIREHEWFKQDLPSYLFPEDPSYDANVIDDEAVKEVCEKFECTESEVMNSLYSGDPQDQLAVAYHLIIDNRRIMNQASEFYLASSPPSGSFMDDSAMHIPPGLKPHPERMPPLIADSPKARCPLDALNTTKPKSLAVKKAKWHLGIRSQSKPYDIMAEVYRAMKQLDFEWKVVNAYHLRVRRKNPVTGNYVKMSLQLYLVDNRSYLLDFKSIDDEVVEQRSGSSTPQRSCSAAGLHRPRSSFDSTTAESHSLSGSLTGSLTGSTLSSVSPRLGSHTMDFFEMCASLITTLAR
Sequence of Ribosomal protein S6 kinase alpha-6 (Homo sapiens) (Q9UK32 whole entry): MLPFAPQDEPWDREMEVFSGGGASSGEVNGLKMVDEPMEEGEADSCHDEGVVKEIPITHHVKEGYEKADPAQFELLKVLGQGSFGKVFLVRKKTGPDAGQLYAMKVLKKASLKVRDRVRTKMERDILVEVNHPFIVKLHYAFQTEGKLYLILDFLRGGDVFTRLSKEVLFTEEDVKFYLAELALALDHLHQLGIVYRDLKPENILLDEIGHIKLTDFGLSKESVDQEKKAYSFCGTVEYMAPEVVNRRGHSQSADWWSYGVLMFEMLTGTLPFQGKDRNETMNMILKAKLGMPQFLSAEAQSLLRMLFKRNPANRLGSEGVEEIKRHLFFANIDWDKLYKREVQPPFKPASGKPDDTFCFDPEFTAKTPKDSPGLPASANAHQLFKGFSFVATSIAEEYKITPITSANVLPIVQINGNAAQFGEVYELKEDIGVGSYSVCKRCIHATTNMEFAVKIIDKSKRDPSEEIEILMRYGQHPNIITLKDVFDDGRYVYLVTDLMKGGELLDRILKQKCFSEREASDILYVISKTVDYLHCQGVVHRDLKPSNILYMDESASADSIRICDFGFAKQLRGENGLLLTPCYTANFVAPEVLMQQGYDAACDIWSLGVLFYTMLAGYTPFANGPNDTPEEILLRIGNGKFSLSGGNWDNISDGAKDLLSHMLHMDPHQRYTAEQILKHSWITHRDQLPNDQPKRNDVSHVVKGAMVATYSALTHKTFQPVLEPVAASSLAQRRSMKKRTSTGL

In the case of `O=C(Nc1n[nH]c2nc(-c3ccco3)c(Br)cc12)C1CC1`, the inhibition in experiment [1] is 2.56%; in experiment [2] it was 3.35%; in experiment [3] it was 3.09%; in [4] it was 0.84%; in [5], -4.73%; in experiment [6], 2.77%. In addition, the inhibition in experiment [7] is 3.45%; in experiment [8], 3.65%; in experiment [9], 3.4%; in [10] it was 1.15%.

Take `CC(=O)Nc1cccc(C#Cc2cncnc2Nc2ccc(OCc3cccc(F)c3)c(Cl)c2)n1`: the inhibition in experiment [1] is -0.14%; in [2], 1.53%; in experiment [3], 5.43%; in experiment [4] it was 1.09%; in [5] it was -1%; in [6], 2.07%. Moreover, the inhibition in experiment [7] was 4.12%; in experiment [8] it was -0.86%; in experiment [9], 3.32%; in experiment [10], -1.09%.

On to `COc1cccc(-n2ncc3c(N/N=C/c4cccc(F)c4)ncnc32)c1`, for which the inhibition in [1] is 3.07%; in experiment [2], 1.3%; in [3], 2.87%; in experiment [4], -1.45%; in experiment [5], 0.6%; in experiment [6], -0.55%. The inhibition in experiment [7] was 0.75%; in [8], 2.52%; in experiment [9], 5.15%; in experiment [10], 4.7%.

For `COc1cc2ncn(-c3cc(OCc4ccccc4C(F)(F)F)c(C(N)=O)s3)c2cc1OC`, the inhibition in experiment [1] came out at 23.6%; in [2] it was 3.02%; in experiment [3] it was 1.49%; in experiment [4] it was 6.11%; in experiment [5] it was 0.81%; in experiment [6] it was 3.87%. The inhibition was found to be 1.64% in experiment [7], 5.52% in experiment [8], 19.1% in [9] and 2.61% in experiment [10].

Take `O=C1NC(=O)C(c2ccccc2Cl)=C1Nc1cccc(O)c1`: the inhibition worked out at 7.12% in experiment [1]; 1.25% in experiment [2]; 2.8% in experiment [3]; 0.71% in experiment [4]; 1.41% in experiment [5]; 4.44% in [6]. For the same molecule, the inhibition in experiment [7] is 0.72%; in experiment [8] it was 1.85%; in experiment [9], 5.89%; in [10], -0.21%.

For `NCc1ccc(-c2nc(-c3ccc(Cl)c(O)c3)c(-c3ccncc3)[nH]2)cc1`, the inhibition is 0.03% in experiment [1]; 0.62% in [2]; 0.21% in experiment [3]; 0.15% in experiment [4]; -0.56% in experiment [6]; -0.81% in experiment [7]. Further, the inhibition is 0.17% in [8], -1.38% in experiment [9] and -2.35% in [10].

For the molecule `O=C1Nc2ccc(C(=O)c3ccco3)cc2C1=Cc1cc(Cl)c(O)c(Cl)c1`, the inhibition was 12% in [1]; 1.08% in [2]; 5.11% in experiment [3]; 1.59% in experiment [4]; 3.35% in experiment [5]; 1.55% in [6]. In addition, the inhibition in [7] was 2.25%; in [8], 4.48%; in [9], 21.4%; in [10], 3.01%.

Turning to `COc1cc2ncn(-c3cc(OCc4ccccc4Cl)c(C(N)=O)s3)c2cc1OC`, the inhibition in experiment [1] came to 17.2%; in experiment [2], 0.97%; in [3] it was 1.67%; in experiment [4], 0.56%; in experiment [5], 0.22%; in experiment [6], 2.12%. Moreover, the inhibition in [7] stood at 0.41%; in experiment [8], 1.36%; in experiment [9], 10.7%; in experiment [10], 4.07%.

Consider `CS(=O)(=O)CCN(CC#N)Cc1ccc(-c2ccc3ncnc(Nc4ccc(OCc5cccc(F)c5)c(Cl)c4)c3c2)o1`, for which the inhibition in experiment [1] is -0.88%; in [2], 3.63%; in experiment [3] it was 0.86%; in experiment [4] it was 1.72%; in [5], -1.45%; in experiment [6], 0.78%. The inhibition is 3.35% in [7], 3.45% in experiment [8], 0.16% in [9] and 3.89% in [10].

Turning to `CS(=O)(=O)CCNCc1ccc(-c2ccc3ncnc(Nc4ccc(OCc5ccccc5)c(Cl)c4)c3c2)o1`, the inhibition in [1] was 0.49%; in experiment [2], 0.96%; in experiment [3] it was 1.58%; in [4], 2.63%; in [5], 0.46%; in experiment [6] it was -0.5%. Besides, the inhibition in experiment [7] is 1.84%; in experiment [8], -1.82%; in experiment [9], -0.45%; in experiment [10], 3.82%.

In the case of `Cc1nnc(-c2ccc(C)c(-c3ccc(C(=O)Nc4cccc(C#N)c4)cc3)c2)o1`, the inhibition was 1.23% in experiment [1]; 0.29% in experiment [2]; 4.49% in experiment [3]; -1.98% in [4]; 0.76% in experiment [5]; 1.01% in experiment [6]. Besides, the inhibition was 3.55% in [7], 2.8% in [8], 2.03% in experiment [9] and -0.06% in experiment [10].

As for `COc1ccc(COc2ccc(Cc3cnc(N)nc3N)cc2OC)cc1`, the inhibition in [1] is -0.61%; in [2] it was 5.08%; in [3] it was 1.31%; in [4] it was 4.24%; in experiment [5], 3%; in experiment [6], 2.57%. Besides, the inhibition in experiment [7] is 1.28%; in experiment [8] it was -0.17%; in experiment [9], -0.28%; in [10], 2.65%.

`CS(=O)(=O)CCNCc1nc(-c2ccc3ncnc(Nc4ccc(F)c(Cl)c4)c3c2)cs1`: the inhibition in experiment [1] was 1.36%; in [2], 0.28%; in [3], 4.55%; in experiment [4] it was 2.82%; in experiment [5], -2.15%; in [6], 3.08%. The inhibition in [7] is 2.67%; in [8], 2.39%; in experiment [9] it was 1.3%; in experiment [10] it was -4.68%.

As to `Cn1cc(C=C2C(=O)Nc3cccnc32)c2ccccc21`, the inhibition in experiment [1] was 10.2%; in experiment [2], 1.6%; in experiment [3] it was 5.51%; in experiment [4], -2.41%; in experiment [5], 1.75%; in experiment [6], 1.35%. Further, the inhibition in experiment [7] worked out at 0.63%; in experiment [8] it was 5.84%; in experiment [9] it was 14.8%; in experiment [10] it was 4.46%.

For the molecule `Cc1ccc(C(=O)NC2CCCCC2)cc1-c1ccc(C(=O)NCC2CC2)cc1`, the inhibition in [1] is 1.2%; in [2], 3.14%; in experiment [3], 2.69%; in [4], 1.32%; in [5], -1.56%; in experiment [6] it was 2.99%. The inhibition was 0.67% in experiment [7], 2.86% in experiment [8], 0.6% in experiment [9] and 3.32% in [10].

As for `CC1=C(C(=O)Nc2ccc3[nH]ncc3c2)C(c2ccc(F)cc2)NC(=O)N1` (centres undefined), the inhibition in experiment [1] was 2.82%; in [2], 1.11%; in [3] it was 7.18%; in [4], -1.1%; in [5], 4.13%; in [6] it was 4.02%. Moreover, the inhibition in experiment [7] amounted to 6.8%; in experiment [8], 3.82%; in [9], 20.4%; in [10], 3.59%.

`COC(=O)Nc1nc2cc(Oc3cccc(NC(=O)Nc4cc(C(F)(F)F)ccc4F)c3)ccc2[nH]1`: the inhibition in experiment [1] is 1.04%; in experiment [2] it was 0.32%; in experiment [3], 0.41%; in experiment [4], -2.66%; in [5], -3.24%; in experiment [6] it was -0.34%. Moreover, the inhibition in experiment [7] was -0.49%; in experiment [8] it was 1.64%; in [9], 0.51%; in [10], 0.44%.
